This is part of a sample that, as a whole, favours compounds with a hit. Of some 83,000 tested, about 20% had one in any assay.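 Assay: single dose, 48 h. Readout: percent growth (0 = no net growth; negative = cell death). Active: <10.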 The source made the active and inactive calls.

For this experiment, the system named is HL-60(TB) leukemia. Description: NCI-60 one-dose screen, 48 h (100 = growth as untreated, 0 = no growth, -100 = all killed). Conditions: 10 µM unless noted.
With `O=C1CCCC1[n+]1ccccc1` (stereo not given), the growth is 88.1% (inactive).

`O=c1c2cccc3c(Nc4c(F)cccc4F)ccc(c32)c2nc3ccccc3n12`: the growth was 85.9% (inactive).

Regarding `O=C(COc1cccc(/C=C2\Oc3ccc4ccccc4c3C2=O)c1)c1ccc([N+](=O)[O-])cc1`, the growth is 94.8% (inactive). Regarding `C=C1CCC2C3(C)COC(c4cccc(Cl)c4)OC3CCC2(C)C1/C=C/C1=CCOC1=O` (stereo not given), the growth is 33.7% (inactive). As for `COc1ccc(C(=O)c2cc3c(N)c(C(=O)Nc4ccccc4)sc3nc2C)cc1`, the growth was -46% (active). As for `CCCCc1n(Cc2ccc3ccccc3n2)cc[n+]1Cc1ccc2ccccc2c1`, the growth is -46.1% (active).

As to `Cc1ccc(-c2nc(N3CCCNCC3)c3oc(-c4ccc(C)cc4)nc3n2)cc1`, the growth is -69.3% (active).

Regarding `Cc1ccc(C(=O)NC2c3ccccc3Oc3ccccc32)cc1`, the growth is -3.42% (active). Regarding `C=C1C(=O)O[C@H]2[C@H]1CC/C(CNC(=O)/C=C/c1ccc(Br)cc1)=C\CC[C@@]1(C)O[C@@H]21`, the growth is -15.8% (active). On to `CN1CCN(CC(=O)N2c3cccc4cccc(c34)N(C(=O)CN3CCN(C)CC3)C2c2cn(-c3ccccc3)nc2-c2cccc([N+](=O)[O-])c2)CC1`, for which the growth was -60% (active). With `Nc1ccc(S(=O)(=O)Nc2cc(F)cc(F)c2)cc1`, the growth is 73% (inactive). As for `COc1cc2c(C#N)n3c(c2cc1OC)C(=O)C(c1ccccc1)Oc1ccccc1-3` (stereo not given), the growth was 61.1% (inactive). Regarding `CCC/C(=N\NC(N)=O)C(OC)OC`, the growth is 86.5% (inactive). As for `Cc1cccc(C)c1NC(=O)CSC(=S)N1CCN(CCOCCO)CC1`, the growth was 88.7% (inactive).

In the case of `CN(C)CCCNc1nc2ccccc2c2c(=O)c3cc(F)ccc3sc12`, the growth was -43.5% (active). The result for `COc1ccc(/C=C/C(=O)c2cc3c(N)c(C(=O)Nc4ccc(OC)cc4)sc3nc2C)cc1` reads 2.26% (active). As to `O=C1NC2(Nc3ccccc31)C(=O)Nc1c(Cl)cc(Cl)cc12` (stereo not given), the growth is 106% (inactive).

As for `CC(C)c1ccccc1NC(=O)N1CCC(C(C)C)CC1`, the growth is 105% (inactive). As to `COc1cc(N)ccc1Nc1c2ccccc2nc2ccccc12`, the growth is 48.2% (inactive).

Turning to `O=C(O)c1cccc([N+](=O)[O-])c1`, the growth is 107% (inactive). On to `CCCCCCCCCCCC[S+](C)CC(=O)[O-]` (stereo not given), for which the growth is 20.3% (inactive).

Turning to `Cn1cc(C=O)c2ccccc21`, the growth was 92.8% (inactive). With `COc1ccc(/C=C2\CCCC3C2=Nc2ccccc2NC3c2ccc(OC)cc2)cc1` (stereo not given), the growth is 78.2% (inactive). With `CCOC(=O)c1ccc(NC(=O)N2CC(C)OC(C)C2)cc1` (stereo not given), the growth was 92.8% (inactive).

For `CCN(CC)c1ccc(Nc2ccc(CC(=O)c3ccccc3)cc2)cc1`, the growth was 97.9% (inactive). The result for `CCOC(=O)c1ccc(NCCC(=O)O)cc1` reads 96.4% (inactive); that for `COc1ccc(-c2nn(C(=O)c3cc(OC)c(OC)c(OC)c3)c3cc(N)ccc23)cc1`, 5.67% (active); that for `CCOC(=O)[C@@H](Cc1ccccc1)NC(=O)c1[nH]c2ccc(Cl)cc2c(=O)c1C`, 104% (inactive). On to `O=C1/C(=C/c2ccc(Cl)cc2)CN(Cc2cn(CCNc3ccnc4cc(Cl)ccc34)nn2)C/C1=C\c1ccc(Cl)cc1`, for which the growth was -51.5% (active).

For `O=c1[nH]c2ccccc2cc1-c1nc2ccncc2[nH]1`, the growth was 25.9% (inactive). For the compound `CCNC(=O)Oc1ccc(/C(=C(/C)Cc2ccc(OC)cc2)c2ccc(OCCN3CCCCCC3)cc2)cc1`, the growth was 38.1% (inactive). Turning to `COc1cc(/C=C/c2cn[nH]c2-c2ccc(C)cc2)cc(OC)c1OC`, the growth is 4.76% (active). In the case of `CN1CCCC1=Nc1ccccc1`, the growth was 93.3% (inactive). For `CC1CN(S(=O)(=O)c2oc(-c3ccc(Cl)cc3)nc2C#N)CC(C)O1` (stereo not given), the growth is 23.4% (inactive). In the case of `NC(=O)CC1(c2ccccc2)CCCCC1`, the growth was 98.4% (inactive). Turning to `Cn1c(COC(=O)N2CCCCC2)nc2c(N3CCOCC3)nc(-c3ccccc3)nc21`, the growth was -28% (active).

On to `BrCCCOc1ccc(Oc2ccc(OCCCBr)cc2)cc1`, for which the growth was 106% (inactive). For `O=[N+]([O-])c1ccc2c(c1)Cc1ccccc1-2`, the growth was 87% (inactive).

Regarding `CC(=O)OC1Oc2ccccc2-c2oc3nc(=N)n(C)c-3cc21` (stereo not given), the growth is 94.4% (inactive).

As for `CSc1nc2ncncc2[nH]1`, the growth is 91.2% (inactive).

The values above are taken from PubChem BioAssay (NCI).
